In PubChem BioAssay (EPA / NIEHS):
Results filed as inconclusive are left out. Calls of active or inactive are those of the source. The calls were made as follows: active = hit-call score of the fitted dose curve at least 0.9, where 1 is the maximum; inconclusive = response in the unintended direction; inactive = score below 0.9.

Experiments:
[1] = biological target: human Rho Associated Coiled-coil Containing Protein Kinase 1 (ROCK1), ROCK1 (gene 6093) (UniProt Q13464); experiment: NVS_ENZ_hROCK1: NovaScreen (NVS) Enzymatic Assay for human Rho Associated Coiled-coil Containing Protein Kinase 1 (ROCK1) (AID 2283214)
Method in brief: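 Cell-free recombinant human ROCK1 activity assay; fluorescent substrate and product separated by electrophoretic mobility shift, read 1 h after dosing. Screened in duplicate at 25 uM; loss of signal versus DMSO baseline scored as inhibition.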

[2] = biological target: rabbit Imidazoline 2 Central (I2C), CKB (gene 100009085) (UniProt P00567); experiment: NVS_ENZ_rabI2C: NovaScreen (NVS) Enzymatic Assay for rabbit Imidazoline 2 Central (I2C) (AID 2283228)
Method in brief: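 Rabbit brain membranes, cell-free; readout by filter-based scintillation counting 1.5 hours after dosing, loss of signal vs DMSO. Initial duplicate test at 25 uM, then concentration-response with 50 uM top concentration.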

[3] = biological target: human Protein Tyrosine Phosphatase Non-receptor Type 4 (PTPN4), PTPN4 (gene 5775) (UniProt P29074); experiment: NVS_ENZ_hPTPN4: NovaScreen (NVS) Enzymatic Assay for human Protein Tyrosine Phosphatase Non-receptor Type 4 (PTPN4) (AID 2283208)
Method in brief: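 Cell-free assay of PTPN4 expressed in Sf9 cells, using a fluorescent substrate with product separated by mobility shift; read 1.33 h after dosing. Single-point screen at 25 uM, then concentration-response up to 50 uM. Loss of signal relative to DMSO.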

[4] = biological target: human Sirtuin 1 (SIRT1), SIRT1 (gene 23411) (UniProt Q96EB6); experiment: NVS_ENZ_hSIRT1: NovaScreen (NVS) Enzymatic Assay for human Sirtuin 1 (SIRT1) (AID 2283219)
Method in brief: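 Cell-free recombinant SIRT1 with a fluorescent substrate; substrate and product separated by electrophoretic mobility shift and read by fluorescence intensity, 1 h after dosing. Primary screen at 25 uM in duplicate; hits re-run in concentration-response up to 50 uM, relative to DMSO.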

[5] = biological target: human Sirtuin 2 (SIRT2), SIRT2 (gene 22933) (UniProt Q8IXJ6); experiment: NVS_ENZ_hSIRT2: NovaScreen (NVS) Enzymatic Assay for human Sirtuin 2 (SIRT2) (AID 2283217)
Method in brief: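 Cell-free recombinant human SIRT2, fluorescent substrate with product separated by electrophoretic mobility shift, 1 hr. Screened in duplicate at 25 uM; hits rerun singly in concentration-response up to 50 uM, relative to DMSO.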

[6] = biological target: Tyrosine-protein phosphatase non-receptor type 12 (Homo sapiens) (UniProt Q05209); experiment: NVS_ENZ_hPTPN12: NovaScreen (NVS) Enzymatic Assay for human Protein Tyrosine Phosphatase Non-receptor Type 12 (PTPN12) (AID 2283204)
Method in brief: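 Single-concentration duplicates (25 uM) preceded singleton concentration-response up to 50 uM for chemicals passing threshold. Cell-free recombinant PTPN12 activity was read 1.33 h after dosing via fluorescence after mobility-shift separation; loss of signal versus DMSO.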

[7] = biological target: Tyrosine-protein phosphatase non-receptor type 13 (Homo sapiens) (UniProt Q12923); experiment: NVS_ENZ_hPTPN13: NovaScreen (NVS) Enzymatic Assay for human Protein Tyrosine Phosphatase Non-receptor Type 13 (PTPN13) (AID 2283205)
Method in brief: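 Cell-free assay of recombinant human PTPN13 with a fluorescent substrate, product separated by electrophoretic mobility shift and read 0.5 h after dosing. Primary screen at 25 uM in duplicate, then concentration-response up to 50 uM. Loss of signal fitted against DMSO.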

[8] = biological target: human Protein Tyrosine Phosphatase Non-receptor Type 9 (PTPN9), PTPN9 (gene 5780) (UniProt P43378); experiment: NVS_ENZ_hPTPN9: NovaScreen (NVS) Enzymatic Assay for human Protein Tyrosine Phosphatase Non-receptor Type 9 (PTPN9) (AID 2283209)
Method in brief: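 Sf9-expressed enzyme in a cell-free assay, fluorescence read 1.33 h after dosing with mobility-shift separation of substrate and product. Tested at 25 uM in duplicate, then up to 50 uM; signal loss versus DMSO.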

[9] = biological target: human Protein Tyrosine Phosphatase Receptor Type B (PTPRB), PTPRB (gene 5787) (UniProt P23467); experiment: NVS_ENZ_hPTPRB: NovaScreen (NVS) Enzymatic Assay for human Protein Tyrosine Phosphatase Receptor Type B (PTPRB) (AID 2283211)
Method in brief: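 Recombinant human PTPRB with a fluorescent substrate, product separated by electrophoretic mobility shift; read 1 h after dosing. Primary screen in duplicate at 25 uM; actives then retested in concentration series; loss of signal versus DMSO.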

[10] = biological target: human SRC Proto-Oncogene, Non-receptor Tyrosine Kinase (SRC), SRC (gene 6714) (UniProt P12931); experiment: NVS_ENZ_hSRC: NovaScreen (NVS) Enzymatic Assay for human SRC Proto-Oncogene, Non-receptor Tyrosine Kinase (SRC) (AID 2283223)
Method in brief: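 Cell-free kinase activity assay with fluorescent substrate, product separated by electrophoretic mobility shift, read 1 h after dosing. Duplicate single point at 25 uM, then concentration-response up to 50 uM; loss of signal versus DMSO.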

[11] = biological target: human Vascular Endothelial Growth Factor Receptor 1 (VEGFR1), FLT1 (gene 2321) (UniProt P17948); experiment: NVS_ENZ_hVEGFR1: NovaScreen (NVS) Enzymatic Assay for human Vascular Endothelial Growth Factor Receptor 1 (VEGFR1) (AID 2283226)
Method in brief: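 Cell-free assay of recombinant human VEGFR1 kinase with substrate, measured 1 h after dosing; fluorescence with electrophoretic mobility-shift separation of substrate and product, referenced to DMSO; primary screen at 25 uM in duplicate, actives then run in concentration series.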

[12] = biological target: Tyrosine-protein phosphatase non-receptor type 14 (Homo sapiens) (UniProt Q15678); experiment: NVS_ENZ_hPTPN14: NovaScreen (NVS) Enzymatic Assay for human Protein Tyrosine Phosphatase Non-receptor Type 14 (PTPN14) (AID 2283206)
Method in brief: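 Cell-free recombinant human PTPN14 with fluorescent substrate, read 0.5 h after dosing by fluorescence and electrophoretic mobility shift separating substrate from product. Primary screen at 25 uM in duplicate; hits run to 50 uM maximum; loss of signal versus DMSO.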

[13] = biological target: human Protein Tyrosine Phosphatase Non-receptor Type 6 (PTPN6), PTPN6 (gene 5777) (UniProt P29350); experiment: NVS_ENZ_hPTPN6: NovaScreen (NVS) Enzymatic Assay for human Protein Tyrosine Phosphatase Non-receptor Type 6 (PTPN6) (AID 2283210)
Method in brief: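 Cell-free assay with recombinant PTPN6 expressed in SF9 cells, fluorescent substrate, product separated from substrate by electrophoretic mobility shift; read 1.33 hours after dosing. Primary screen in duplicate at 25 uM, actives retested in concentration series; DMSO baseline.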

[14] = biological target: human Protein Tyrosine Phosphatase Receptor Type F (PTPRF), PTPRF (gene 5792) (UniProt P10586); experiment: NVS_ENZ_hPTPRF: NovaScreen (NVS) Enzymatic Assay for human Protein Tyrosine Phosphatase Receptor Type F (PTPRF) (AID 2283213)
Method in brief: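 Cell-free fluorescence enzyme assay with recombinant protein and substrate; product separated by electrophoretic mobility shift. Read 1 h after dosing, single 25 uM duplicate screen, then concentration-response up to 50 uM; loss of signal vs DMSO.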

[15] = biological target: human Protein Tyrosine Phosphatase Receptor Type M (PTPRM), PTPRM (gene 5797) (UniProt P28827); experiment: NVS_ENZ_hPTPRM: NovaScreen (NVS) Enzymatic Assay for human Protein Tyrosine Phosphatase Receptor Type M (PTPRM) (AID 2283215)
Method in brief: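 Cell-free recombinant PTPRM with fluorogenic substrate; product separated from substrate by electrophoretic mobility shift and read by fluorescence, 1.33 h after dosing. Primary screen single concentration (25 uM) in duplicate; actives retested in concentration series; loss of signal versus DMSO.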

[16] = biological target: human Vascular Endothelial Growth Factor Receptor 3 (VEGFR3), FLT4 (gene 2324) (UniProt P35916); experiment: NVS_ENZ_hVEGFR3: NovaScreen (NVS) Enzymatic Assay for human Vascular Endothelial Growth Factor Receptor 3 (VEGFR3) (AID 2283229)
Method in brief: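 Cell-free recombinant VEGFR3 kinase reaction with fluorescent substrate, read 1 h after dosing by electrophoretic mobility shift separation of substrate and product. Single-concentration duplicate screen at 25 uM, then concentration-response up to 50 uM; loss of activity versus DMSO.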

[17] = biological target: human Vascular Endothelial Growth Factor Receptor 2 (VEGFR2), KDR (gene 3791) (UniProt P35968); experiment: NVS_ENZ_hVEGFR2: NovaScreen (NVS) Enzymatic Assay for human Vascular Endothelial Growth Factor Receptor 2 (VEGFR2) (AID 2283230)
Method in brief: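 Cell-free recombinant VEGFR2 kinase, fluorescent substrate with electrophoretic mobility-shift separation; read 1 h after dosing. Screened at 25 uM in duplicate, hits to concentration-response up to 50 uM; loss-of-signal versus DMSO.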

Chain of Tyrosine-protein phosphatase non-receptor type 12 (Homo sapiens) (Q05209 whole entry, looked up): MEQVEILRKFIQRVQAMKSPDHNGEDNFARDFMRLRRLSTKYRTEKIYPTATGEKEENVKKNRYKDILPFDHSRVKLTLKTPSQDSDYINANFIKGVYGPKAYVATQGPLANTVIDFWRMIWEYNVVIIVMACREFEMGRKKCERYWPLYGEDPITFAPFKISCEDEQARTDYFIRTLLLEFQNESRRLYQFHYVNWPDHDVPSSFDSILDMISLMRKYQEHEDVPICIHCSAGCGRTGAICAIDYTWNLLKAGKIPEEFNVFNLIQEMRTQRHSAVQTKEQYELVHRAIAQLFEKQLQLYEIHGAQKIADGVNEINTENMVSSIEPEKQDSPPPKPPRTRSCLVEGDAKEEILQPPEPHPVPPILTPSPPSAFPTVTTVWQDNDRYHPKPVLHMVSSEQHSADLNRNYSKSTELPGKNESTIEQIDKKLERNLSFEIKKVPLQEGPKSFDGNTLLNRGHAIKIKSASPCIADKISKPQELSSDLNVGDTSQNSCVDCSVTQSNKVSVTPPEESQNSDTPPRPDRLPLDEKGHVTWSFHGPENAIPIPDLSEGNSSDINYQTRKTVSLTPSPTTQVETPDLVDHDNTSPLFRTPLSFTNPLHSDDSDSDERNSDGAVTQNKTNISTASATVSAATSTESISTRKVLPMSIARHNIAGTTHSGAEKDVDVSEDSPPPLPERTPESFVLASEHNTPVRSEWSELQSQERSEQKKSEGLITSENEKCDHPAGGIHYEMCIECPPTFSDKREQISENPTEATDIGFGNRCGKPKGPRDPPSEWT
Chain of rabbit Imidazoline 2 Central (I2C), CKB (gene 100009085) (P00567 whole entry, looked up): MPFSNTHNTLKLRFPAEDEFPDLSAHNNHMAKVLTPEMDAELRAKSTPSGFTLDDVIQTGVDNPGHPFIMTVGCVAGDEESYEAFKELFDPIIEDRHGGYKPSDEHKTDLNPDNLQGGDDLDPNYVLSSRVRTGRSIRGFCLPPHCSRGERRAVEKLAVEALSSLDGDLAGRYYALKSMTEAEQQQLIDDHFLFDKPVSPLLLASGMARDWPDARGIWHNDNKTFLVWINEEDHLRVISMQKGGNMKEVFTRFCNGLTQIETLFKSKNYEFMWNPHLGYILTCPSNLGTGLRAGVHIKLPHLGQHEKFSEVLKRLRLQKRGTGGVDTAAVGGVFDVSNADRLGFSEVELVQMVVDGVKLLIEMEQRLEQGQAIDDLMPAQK
Chain of human Sirtuin 2 (SIRT2), SIRT2 (gene 22933) (Q8IXJ6 whole entry, looked up): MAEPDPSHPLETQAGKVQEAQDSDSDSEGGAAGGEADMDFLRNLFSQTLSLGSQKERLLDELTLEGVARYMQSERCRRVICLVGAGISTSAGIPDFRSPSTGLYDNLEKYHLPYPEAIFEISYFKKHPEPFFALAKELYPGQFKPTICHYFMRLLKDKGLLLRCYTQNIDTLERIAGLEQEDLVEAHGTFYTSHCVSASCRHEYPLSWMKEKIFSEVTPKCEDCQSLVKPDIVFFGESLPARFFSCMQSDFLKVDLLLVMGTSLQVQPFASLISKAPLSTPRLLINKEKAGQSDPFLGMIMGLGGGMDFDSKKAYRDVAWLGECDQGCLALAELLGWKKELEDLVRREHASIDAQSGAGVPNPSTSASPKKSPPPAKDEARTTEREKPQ
Chain of human Protein Tyrosine Phosphatase Non-receptor Type 4 (PTPN4), PTPN4 (gene 5775) (P29074 whole entry, looked up): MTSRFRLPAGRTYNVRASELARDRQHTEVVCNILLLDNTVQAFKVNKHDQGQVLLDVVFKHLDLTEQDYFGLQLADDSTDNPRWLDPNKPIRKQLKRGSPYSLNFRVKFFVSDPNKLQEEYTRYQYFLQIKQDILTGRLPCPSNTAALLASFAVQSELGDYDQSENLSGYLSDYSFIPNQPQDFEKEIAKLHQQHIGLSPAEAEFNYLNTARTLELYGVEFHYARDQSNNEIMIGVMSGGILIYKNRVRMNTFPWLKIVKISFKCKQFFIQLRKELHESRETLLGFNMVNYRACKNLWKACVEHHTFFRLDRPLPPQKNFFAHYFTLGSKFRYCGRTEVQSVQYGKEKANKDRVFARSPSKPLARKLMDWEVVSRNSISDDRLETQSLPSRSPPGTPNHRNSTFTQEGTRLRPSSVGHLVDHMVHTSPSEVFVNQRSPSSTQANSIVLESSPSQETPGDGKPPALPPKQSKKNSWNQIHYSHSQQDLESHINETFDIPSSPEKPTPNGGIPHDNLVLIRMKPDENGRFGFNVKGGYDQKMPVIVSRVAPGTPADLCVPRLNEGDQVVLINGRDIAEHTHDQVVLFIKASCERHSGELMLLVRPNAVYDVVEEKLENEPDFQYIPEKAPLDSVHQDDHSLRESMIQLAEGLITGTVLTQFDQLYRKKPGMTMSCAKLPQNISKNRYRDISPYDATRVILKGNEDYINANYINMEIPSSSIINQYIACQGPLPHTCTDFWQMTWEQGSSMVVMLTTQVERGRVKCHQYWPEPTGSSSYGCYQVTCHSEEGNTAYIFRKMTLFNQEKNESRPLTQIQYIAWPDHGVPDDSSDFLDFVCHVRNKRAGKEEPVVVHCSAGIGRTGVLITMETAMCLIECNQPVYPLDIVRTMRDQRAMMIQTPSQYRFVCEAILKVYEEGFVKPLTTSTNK
Chain of human Sirtuin 1 (SIRT1), SIRT1 (gene 23411) (Q96EB6 whole entry, looked up): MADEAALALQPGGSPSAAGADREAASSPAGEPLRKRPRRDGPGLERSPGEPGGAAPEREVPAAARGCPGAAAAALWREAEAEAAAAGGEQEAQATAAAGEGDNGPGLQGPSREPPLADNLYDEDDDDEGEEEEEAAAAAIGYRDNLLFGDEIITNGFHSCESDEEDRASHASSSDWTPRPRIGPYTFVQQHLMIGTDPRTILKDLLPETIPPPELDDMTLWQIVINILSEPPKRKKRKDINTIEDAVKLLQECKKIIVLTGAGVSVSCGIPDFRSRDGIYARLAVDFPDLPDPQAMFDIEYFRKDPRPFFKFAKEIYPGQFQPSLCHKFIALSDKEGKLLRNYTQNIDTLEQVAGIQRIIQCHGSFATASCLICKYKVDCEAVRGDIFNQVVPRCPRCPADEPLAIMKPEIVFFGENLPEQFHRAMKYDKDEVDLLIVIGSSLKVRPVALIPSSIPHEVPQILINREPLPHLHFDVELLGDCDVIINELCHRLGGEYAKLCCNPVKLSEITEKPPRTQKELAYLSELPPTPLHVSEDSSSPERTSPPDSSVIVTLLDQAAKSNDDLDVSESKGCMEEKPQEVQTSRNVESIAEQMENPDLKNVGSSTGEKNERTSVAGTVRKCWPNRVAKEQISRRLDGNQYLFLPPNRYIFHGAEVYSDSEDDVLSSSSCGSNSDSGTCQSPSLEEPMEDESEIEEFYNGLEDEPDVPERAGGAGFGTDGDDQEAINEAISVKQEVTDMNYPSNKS
Chain of human Protein Tyrosine Phosphatase Non-receptor Type 9 (PTPN9), PTPN9 (gene 5780) (P43378 whole entry, looked up): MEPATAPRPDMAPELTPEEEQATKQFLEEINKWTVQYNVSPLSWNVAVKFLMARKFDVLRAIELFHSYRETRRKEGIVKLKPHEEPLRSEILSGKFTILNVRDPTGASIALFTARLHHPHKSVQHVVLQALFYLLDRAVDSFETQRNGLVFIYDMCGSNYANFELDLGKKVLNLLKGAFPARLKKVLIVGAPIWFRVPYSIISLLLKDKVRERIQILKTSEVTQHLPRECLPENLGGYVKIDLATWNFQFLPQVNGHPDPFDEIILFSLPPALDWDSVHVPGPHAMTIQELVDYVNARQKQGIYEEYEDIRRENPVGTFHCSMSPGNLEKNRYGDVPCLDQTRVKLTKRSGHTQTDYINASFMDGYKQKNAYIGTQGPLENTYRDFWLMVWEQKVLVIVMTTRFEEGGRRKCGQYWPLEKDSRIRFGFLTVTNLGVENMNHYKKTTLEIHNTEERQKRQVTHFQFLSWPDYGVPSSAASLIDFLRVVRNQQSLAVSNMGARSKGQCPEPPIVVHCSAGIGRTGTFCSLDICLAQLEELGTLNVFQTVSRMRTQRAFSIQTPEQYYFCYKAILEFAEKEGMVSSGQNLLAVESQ
Chain of Tyrosine-protein phosphatase non-receptor type 14 (Homo sapiens) (Q15678 whole entry, looked up): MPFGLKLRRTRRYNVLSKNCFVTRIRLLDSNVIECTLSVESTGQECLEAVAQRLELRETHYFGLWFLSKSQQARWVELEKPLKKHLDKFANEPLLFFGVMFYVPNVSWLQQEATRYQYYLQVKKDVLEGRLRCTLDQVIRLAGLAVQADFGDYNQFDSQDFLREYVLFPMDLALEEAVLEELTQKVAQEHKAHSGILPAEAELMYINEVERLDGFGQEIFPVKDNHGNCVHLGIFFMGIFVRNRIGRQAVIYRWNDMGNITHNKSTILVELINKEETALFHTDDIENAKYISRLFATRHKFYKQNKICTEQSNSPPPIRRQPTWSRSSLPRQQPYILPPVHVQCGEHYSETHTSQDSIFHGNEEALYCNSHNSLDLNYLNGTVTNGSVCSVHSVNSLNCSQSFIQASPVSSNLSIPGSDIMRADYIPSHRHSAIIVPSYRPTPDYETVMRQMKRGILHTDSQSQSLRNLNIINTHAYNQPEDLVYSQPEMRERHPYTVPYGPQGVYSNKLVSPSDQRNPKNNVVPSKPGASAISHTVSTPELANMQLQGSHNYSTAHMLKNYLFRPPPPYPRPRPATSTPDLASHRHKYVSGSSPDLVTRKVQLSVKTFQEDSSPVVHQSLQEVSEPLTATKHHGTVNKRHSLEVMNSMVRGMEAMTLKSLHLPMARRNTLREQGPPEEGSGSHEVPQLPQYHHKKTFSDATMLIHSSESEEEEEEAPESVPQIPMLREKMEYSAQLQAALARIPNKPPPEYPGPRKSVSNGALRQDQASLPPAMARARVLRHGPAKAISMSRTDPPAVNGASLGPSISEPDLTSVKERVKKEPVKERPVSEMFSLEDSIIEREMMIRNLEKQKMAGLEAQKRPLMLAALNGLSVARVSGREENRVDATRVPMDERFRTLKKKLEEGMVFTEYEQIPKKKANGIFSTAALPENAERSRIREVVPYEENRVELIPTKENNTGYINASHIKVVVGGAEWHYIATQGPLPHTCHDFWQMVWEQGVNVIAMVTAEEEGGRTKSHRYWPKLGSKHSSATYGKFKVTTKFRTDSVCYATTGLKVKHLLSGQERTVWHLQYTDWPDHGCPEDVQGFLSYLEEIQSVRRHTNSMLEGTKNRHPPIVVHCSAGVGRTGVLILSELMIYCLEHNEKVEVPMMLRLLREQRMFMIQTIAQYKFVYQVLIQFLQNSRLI

Question: For `NC(=O)N1C(=O)C(C(=O)c2cc(Cl)cs2)c2cc(F)c(Cl)cc21` (stereo not drawn), which outcome [1] is on record?
Answer: The outcome was “inactive”.

Question: What about the outcome [2] of the same molecule?
Answer: Its outcome is “inactive”.

Question: `N#C[C@@H]1CC(F)(F)CN1C(=O)CNC1CC2CCC(C1)N2c1ncccn1` (stereo partly drawn) was tested. Which outcome [3] did it give?
Answer: Its outcome is “inactive”.

Question: Which outcome [4] does the source give for `CCCCC(CC)COC(=O)CCCCC(=O)OCC(CC)CCCC` (stereo not drawn) here?
Answer: The outcome was “inactive”.

Question: `CCCCCCCC(=O)O` was tested. Which outcome [5] did it give?
Answer: The outcome was “inactive”.

Question: And the AC50 [4]?
Answer: Its AC50 is 6.65 µM (active).

Question: And the outcome [2]?
Answer: Its outcome is “inactive”.

Question: Which AC50 [5] does the source give for `Cc1oc(-c2ccccc2)nc1CCOc1ccc(C[C@H](Nc2ccccc2C(=O)c2ccccc2)C(=O)O)cc1` here?
Answer: Its AC50 is 18.3 µM (active).

Question: Which outcome [3] does the source give for `CC[C@H](C)[C@@H](C(=O)O)n1sc2ccccc2c1=O` here?
Answer: The outcome was “inactive”.

Question: What about the outcome [4] of the same molecule?
Answer: Its outcome is “inactive”.

Question: Which results are given for `COCC(C)OCC(C)O` (stereo not drawn)?
Answer: outcome [6]: inactive; outcome [7]: inactive; outcome [3]: inactive; outcome [8]: inactive; outcome [9]: inactive; outcome [5]: inactive; outcome [4]: inactive; outcome [10]: inactive

Question: `CC1=C(/C=C/C(C)=C/C=C/C(C)=C/C(=O)O)C(C)(C)CCC1` was tested. Which outcome [11] did it give?
Answer: Its outcome is “inactive”.

Question: And the outcome [2]?
Answer: The outcome was “inactive”.

Question: With `CN1CCC[C@H]1c1cccnc1` as the molecule, how does the outcome [3] read?
Answer: The outcome was “inactive”.

Question: How did the outcome [6] turn out when `O=c1c(-c2ccc(O)cc2)coc2cc(O)ccc12` was run?
Answer: Its outcome is “inactive”.

Question: What about the outcome [12] of the same molecule?
Answer: Its outcome is “inactive”.

Question: What does the source list for `CC(C)(C)c1cccc(C(C)(C)C)c1O`?
Answer: outcome [5]: inactive; outcome [11]: inactive

Question: With `CCCCCCCCCCCCc1ccccc1S(=O)(=O)O` as the molecule, how does the AC50 [6] read?
Answer: Its AC50 is 11.3 µM (active).

Question: What about the AC50 [7] of the same molecule?
Answer: The AC50 was 21.1 µM (active).

Question: What about the AC50 [12] of the same molecule?
Answer: The AC50 was 38.2 µM (active).

Question: What about the AC50 [3] of the same molecule?
Answer: Its AC50 is 19.8 µM (active).

Question: What about the AC50 [8] of the same molecule?
Answer: Its AC50 is 4.22 µM (active).

Question: And the AC50 [13]?
Answer: Its AC50 is 13.4 µM (active).

Question: And the AC50 [9]?
Answer: The AC50 was 25 µM (active).

Question: And the AC50 [14]?
Answer: Its AC50 is 25 µM (active).

Question: And the AC50 [15]?
Answer: The AC50 was 16.3 µM (active).

Question: And the AC50 [5]?
Answer: Its AC50 is 24.4 µM (active).

Question: And the outcome [10]?
Answer: The outcome was “inactive”.

Question: What about the AC50 [16] of the same molecule?
Answer: Its AC50 is 9.14 µM (active).

Question: And the AC50 [17]?
Answer: Its AC50 is 39.2 µM (active).
